Results reported in PubChem BioAssay (NCI).
About 83,000 compounds went through this panel and 20% of them were active in at least one assay; those are over-represented in the sample as a whole.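 Interpretation: 100, growth as untreated; towards 0, rising growth inhibition; 0, no net growth; 0 to -100, cell death. Compounds scoring below 10 were considered active.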 A number with no mark means an inactive call. Calls of active or inactive are those of the source.

Tests used:
Test in all cases: NCI-60 one-dose screen, 48 h (100 = growth as untreated, 0 = no growth, -100 = all killed)
Conditions in all cases: 10 µM unless noted
[1] = test system: HCT-15 colon
[2] = test system: HT29 colon
[3] = test system: SNB-75 CNS
[4] = test system: SNB-19 CNS
[5] = test system: U251 CNS
[6] = test system: PC-3 prostate
[7] = test system: SK-MEL-5 melanoma
[8] = test system: UACC-62 melanoma
[9] = test system: LOX IMVI melanoma
[10] = test system: SK-MEL-28 melanoma

Compound	growth [1]	growth [2]	growth [3]	growth [4]	growth [5]	growth [6]	growth [7]	growth [8]	growth [9]	growth [10]
CC1(C)CC[C@]2(C(=O)O)CC[C@]3(C)[C@H](CC[C@@H]4[C@@]5(C)CCC(=O)C(C)(C)[C@@H]5CC[C@]43C)[C@H]2[C@H]1OC(=O)C(F)(F)F	-64% [100 µM] (active)	-37.7% [100 µM] (active)	-36.5% [100 µM] (active)	-78.4% [100 µM] (active)	-71.4% [100 µM] (active)	-56.4% [100 µM] (active)	-94.2% [100 µM] (active)	-85.2% [100 µM] (active)	-99.1% [100 µM] (active)	-58.5% [100 µM] (active)
Cc1ccc(NC(=O)N[C@@H](Cc2cc(F)cc(F)c2)C(=O)N[C@@H]2C(=O)N3CCC[C@H]3C(=O)N3CCOC[C@H]3C(=O)N[C@@H](C)C(=O)N3C[C@H](C)C[C@H]3C(=O)O[C@H]2C)cc1	32.9%	32.4%	16.9%	21.5%	27.1%	19.1%	10.6%	26.3%	38.3%	42.3%
CC1Cc2c(Cl)ncnc2N(C)c2ccc(Cl)cc21 (stereo not given)	6.68% (active)	-0.897% (active)	50.1%	25.2%	18.8%	13.9%	-86.9% (active)	11.8%	-69.3% (active)	20.6%
Clc1ccccc1/C=N\Nc1ccccn1	77.6%	94.3%	74.8%	90.6%	95.4%	104%	89.2%	85.3%	93%	99.2%
CCCCCn1c(C)cc(/C=C\c2ccc3cc(C)ccc3[n+]2C)c1C	-12% (active)	-61.8% (active)	-94.4% (active)	-89.8% (active)	-93.9% (active)	-47.9% (active)	-95.7% (active)	-89.8% (active)	-72.4% (active)	-87.1% (active)
CC(=O)O.CC(=O)O.O.[Fe]	111%	98.7%	114%	98.2%	107%	93.4%	107%	93.7%	100%	112%
CC(=O)Nc1ccc(C=Nc2ccc3ccccc3c2)cc1	105%	105%	77.7%	92.9%	113%	96.5%	99.6%	97.2%	114%	108%
CCN(CC)c1ccc2cc(NC(=O)OCCNC(=O)CCNC(=O)[C@H](CC(C)C)NC(=O)C(C)(C)NC(=O)C(C)(C)NC(=O)[C@H](CC(C)C)NC(=O)CCNC(=O)C(C)(C)NC(=O)[C@H](CC(C)C)NC(=O)CCNC(=O)[C@@](C)(CC)NC(=O)[C@H](C)NC(=O)CCNC(=O)C(C)(C)NC(=O)[C@H](C)NC(=O)[C@@H]3CCCN3C(=O)[C@@](C)(CC)NC(=O)[C@H](Cc3ccccc3)NC(=O)C3CCCN3C(=O)C(C)(C)NC(=O)C3CCCN3C(=O)C(C)(C)NC(C)=O)c(=O)oc2c1 (stereo not given in full)	-93.3% (active)	-81.4% (active)	-91.6% (active)	-76.5% (active)	-85.6% (active)	-91.2% (active)	-100% (active)	-76.2% (active)	-85% (active)	-84.1% (active)
CC(C)C1=NOC(=O)C1=Cc1cn(-c2ccccc2)nc1-c1ccc(Br)cc1	74.3%	60.3%	65.6%	90.3%	73.7%	82.3%	97.2%	76.1%	26.4%	83.4%
CCN(CC)c1ccc(/C=C/c2ccc3cc(C)ccc3[n+]2CC)cc1	13.3%	-14.4% (active)	7.55% (active)	24.8%	9.59% (active)	-0.319% (active)	-97.5% (active)	1.47% (active)	-8.32% (active)	2.66% (active)
Cn1cc(-c2nnc(-c3cn(C)c4ncccc34)s2)c2ccccc21	45.1%	54.3%	49.4%	76.6%	74.8%	53.8%	63.7%	69.2%	86%	77.4%
N#Cc1c(N2CCOCC2)nc(=S)[nH]c1-c1ccco1	71.4%	63.7%	15.9%	83.8%	76.4%	42.6%	62.6%	43.7%	63.7%	77.6%
O=[N+]([O-])c1cccc(/C=C/c2ccc3ccccc3n2)c1	82.5%	76.5%	7.41% (active)	64.1%	72.2%	77.8%	82%	82.9%	70.5%	87.3%
CCN(CC)CCS(=O)(=O)CCNc1ccnc2cc(Cl)ccc12	10.1%	-21.1% (active)	9.48% (active)	70%	-4.39% (active)	33%	29.5%	29.7%	11.3%	49.5%
Cc1cccc(C[C@H](NC(=O)Nc2ccc(C)cc2F)C(=O)N[C@@H]2C(=O)N3C[C@H](O)C[C@H]3C(=O)N3CCN(C)C[C@H]3C(=O)N[C@@H](C)C(=O)N3C[C@H](C)C[C@H]3C(=O)O[C@H]2C)c1	105%	33.8%	23.6%	22.7%	26.5%	22.6%	66.3%	31.4%	38.5%	47.9%
CC(C)(C)OC(=O)N1C=C/C(=C\Cn2cc(-c3ccccc3)nn2)CC1	86.9%	99.1%	78.8%	73.1%	91.8%	82.7%	36.7%	65.6%	76.9%	72.7%
COc1ccc(-c2ccc(NNC(=O)c3ccc(F)cc3)nn2)cc1OC	64.1%	59.7%	8.18% (active)	68.3%	77.1%	73.5%	71.6%	88.6%	44.2%	101%
CCn1cc(-c2ccnc(NCCNS(=O)(=O)c3ccc(Br)cc3)c2)c(-c2cccc(OC)c2)n1	69.2%	56.5%	81.7%	83.2%	58.8%	41.7%	64%	71%	94.2%	100%
CCCCOC(=O)c1cccc([N+](=O)[O-])c1	118%	107%	94.9%	113%	97.4%	95%	110%	108%	108%	119%
O=C(OCc1ccc2c(Cl)cc(Cl)c(O)c2n1)N1CCN(C(=O)c2cc3cc(F)ccc3[nH]2)CC1	10.6%	99.1%	28.6%	50.2%	8.06% (active)	15.8%	-33% (active)	35.3%	12.2%	60.7%
Nc1nc(SCc2cccc([N+](=O)[O-])c2)c2[nH]cnc2n1	95.1%	98.4%	89.5%	91.7%	95%	92.3%	98%	91.3%	77.9%	106%
O=C1C(Cl)=C(Nc2ccc3cn[nH]c3c2)C(=O)c2ccccc21	-84.1% (active)	-66.9% (active)	-84.5% (active)	76.5%	-93.2% (active)	-42% (active)	-99.5% (active)	-97.9% (active)	-87.5% (active)	-97.7% (active)
O=C(Nc1cc(-c2cccnc2)nc(NCCCN2CCOCC2)n1)c1cc(Br)cc(C(F)(F)F)c1	6.87% (active)	8.99% (active)	72.1%	69.6%	33.1%	57.7%	3.78% (active)	-6.13% (active)	-16.8% (active)	-49.8% (active)
CC(C)C1=NOC(=O)C1=Cc1cn(-c2ccccc2)nc1-c1ccc(Cl)cc1	64.9%	67.9%	83.8%	86%	71.1%	78.7%	83.2%	75.6%	6.02% (active)	84.9%
O=C(COc1cccc(/C=C2\Oc3ccccc3C2=O)c1)c1ccc([N+](=O)[O-])cc1	94.2%	108%	81.7%	91.3%	93.6%	86.6%	99%	72.2%	88.6%	135%
O=C(NCc1ccc(Cn2c(=O)sn(-c3ccccc3)c2=O)cc1)OCc1ccc2c(Br)cc(Br)c(O)c2n1	-10.2% (active)	-66.6% (active)	-93.8% (active)	19.2%	-83.6% (active)	-56.1% (active)	-97.4% (active)	-76.1% (active)	-92.3% (active)	-69.9% (active)
